Compound activity as filed in PubChem.
Shown are actives, neighbours in structure and some others; about 14% of the full set was active somewhere.
4-MU autofl – 4-MU region autofluorescence; max dye-equivalent concentration, M; 59,000 tested, 11% active; compound autofluorescence, 340/450 nm, 4-MU equivalents; stronger effect = higher value; in the data active means max dye-equivalent concentration above about 10 nM; inconclusive means mostly about 1.1 nM to 9.6 nM
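Compounds in 100 mM Tris, pH 8.0, incubated 15 min at room temperature, then fluorescence read at 340 nm excitation/450 nm emission. Signal converted to 4-MU dye-equivalent concentration using an on-plate six-point 4-MU standard curve.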
AID923 – qHTS Assay for Allosteric/Competitive Inhibitors of Caspase-1: Spectroscopic Profiling in AFC Spectral Region. compound fluorescence, AFC spectral region (405/520 nm). Potency, µM (titrated, usually from 57.5 µM), without a hit: at the highest dose fluorescence increase, actives largely listed as activators. 75,000 tested, 1.1% active. AID 923, 2007; further: potency means the concentration at half of the fitted maximal effect; 0% is about no effect
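Compound autofluorescence profiled at 405 nm ex/520 nm em during kinetic caspase 1 run (50 nM enzyme, 5 uM Ac-WEHD-AFC, HEPES pH 7.5, 10 mM DTT). Titration up to 57 uM; baseline from regression intercept, normalized to AFC standard curve.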
HSD17B inhib – blocks hydroxysteroid 17-beta dehydrogenase activity; AID 893; recombinant HSD17B10, NADH fluorescence kinetic; 75,000 tested, 7.6% active; Potency, µM (series often up to 57.1 µM), inactives show at the top dose activity change, negative = inhibition, most hits filed as inhibitors;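 further: the protocol describes HADH2 (HSD17B10) and not the HSD17B4 of the title; potency means the concentration at half of the fitted maximal effect; on the % scale 0 is the no-effect control and ±100 the full control effect; nearly all actives have a fitted effect of over 70% in size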
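20 nM HADH2, pH 9.0 Tris/Tween; cpd preinc 15 min RT; start w/ 1 mM NAD+ + 90 uM b-hydroxybutyryl-CoA; kinetic fluor ex360/em450 q30s x 4 min; delta last-first.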
CRE Fsk mod – alters forskolin-stimulated CRE reporter signaling in CHO cells; AID 662; CHO CRE-bla reporter (cAMP response element driving beta-lactamase), forskolin EC10, beta-lactamase ratio; Potency, µM (top dose mostly 38.2 µM), for the others: at the highest dose activity change, negative = inhibition, actives largely listed as activators; 71,000 tested, 2.5% active; active means well fitted activation curve with a large enough effect in the signal ratio, with a control signal flat, not every such curve was filed as active; inconclusive means small, poorly fitted or top-dose-only effect, or effect the other way, or a change in a side signal; the % refers to the signal ratio; further: potency means the concentration at half of the fitted maximal effect; % of control where 0% means no effect
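Modulation of forskolin-driven signalling is measured in CHO cells carrying a CRE-controlled beta-lactamase reporter. Cells are stimulated with EC10 NKH 477 in the presence of titrated compound for 3 h at 37 °C, then loaded with CCF4 for 2 h at room temperature.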
A350 fluor – A350 region autofluorescence. Compound autofluorescence, 340/450 nm, Alexa 350 dye-equivalents; stronger effect = higher value. max dye-equivalent concentration, M. 59,000 tested, 11% active; in the data active means max dye-equivalent concentration above about 10 nM; inconclusive means mostly about 1.1 nM to 9.6 nM
HADH2 inh – blocks human hydroxyacyl-CoA dehydrogenase type II | Q99714 | AID 886 | recombinant HADH2, NADH fluorescence, beta-hydroxybutyryl-CoA | 73,000 tested, 3.4% active | Potency, µM (top dose mostly 57.1 µM), inactives show at the highest dose activity change, negative = inhibition, usual class: inhibitors; further: potency means the concentration at half of the fitted maximal effect; on the % scale 0 is the no-effect control and ±100 the full control effect; nearly all actives have a fitted effect of over 60% in size
Target sequence (Q99714 whole entry, looked up, one chain of several): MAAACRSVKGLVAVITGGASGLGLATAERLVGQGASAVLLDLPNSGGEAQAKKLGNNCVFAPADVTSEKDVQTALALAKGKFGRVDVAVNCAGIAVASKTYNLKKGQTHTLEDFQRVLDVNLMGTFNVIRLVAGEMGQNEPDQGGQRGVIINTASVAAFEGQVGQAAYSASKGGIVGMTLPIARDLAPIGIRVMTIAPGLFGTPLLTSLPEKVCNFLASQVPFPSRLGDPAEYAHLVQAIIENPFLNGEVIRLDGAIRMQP
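E. coli-expressed His-tagged HADH2 tested at 20 nM in alkaline Tris buffer (pH 9.0); oxidation of 90 uM beta-hydroxybutyryl-CoA with 1 mM NAD+ tracked fluorimetrically for 4 min.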
Starred values were filed as active, the others as inactive; [ ] = remark or other dose. Unless noted, the call rests on the fitted dose curve; in most records, active means well fitted curve in the direction sought with a large enough effect; inconclusive means small, poorly fitted or top-dose-only effect, or another doubt; inactive means no such curve, though single readings can be large; an effect the other way counts as inactive or inconclusive.

`Nc1nc(N2CCOCC2)nc(N(c2ccccc2)c2ccccc2)n1` gave AID923 -4%, HSD17B inhib 0%, CRE Fsk mod 1% and HADH2 inh 1%.
Screening O=C(CSc1nnc(CNc2ccc(F)cc2)n1Cc1ccccc1)NCc1ccco1 returned 4-MU autofl inactive, AID923 0%, HSD17B inhib -4%, CRE Fsk mod -10%, A350 fluor inactive and HADH2 inh -19%.
Cc1cccc(C)c1OCC(=O)NCc1nnc(SCC(=O)NC2CCCCC2C)n1C (configuration not stated) was read as 4-MU autofl inactive, AID923 4%, HSD17B inhib 8%, CRE Fsk mod 0%, A350 fluor inconclusive and HADH2 inh 12%.
For COC(=O)c1cccc(S(=O)(=O)N(Cc2ccco2)Cc2cc3ccc(OC)cc3[nH]c2=O)c1 the results were 4-MU autofl inactive, AID923 2%, HSD17B inhib inconclusive, CRE Fsk mod 4%, A350 fluor inactive and HADH2 inh 19%.
For O=C(c1nc2nc(-c3ccc(Cl)cc3)cc(C(F)(F)F)n2n1)N1CCOCC1 the results were 4-MU autofl 4.3e-08M*, AID923 1%, HSD17B inhib 32µM*, CRE Fsk mod inconclusive, A350 fluor 3.8e-08M* and HADH2 inh 25µM*.
Screening Nc1ccc(-c2ccc(Nc3cc(S(=O)(=O)O)c(N)c4c3C(=O)c3ccccc3C4=O)cc2)c(S(=O)(=O)O)c1 returned 4-MU autofl inactive, AID923 0%[11.5 µM], HSD17B inhib 3.2µM*, CRE Fsk mod 1%[7.6 µM], A350 fluor inactive and HADH2 inh -20%[11.4 µM].
`Cc1ccc(C(=O)CC2(O)C(=O)N(Cc3ccccc3Cl)c3ccccc32)o1` (configuration not stated) gave 4-MU autofl inactive, AID923 -2%, HSD17B inhib 16µM*, CRE Fsk mod inconclusive, A350 fluor inactive and HADH2 inh -14%.
`CN(C)c1cccc(-c2nnc(SCCCC#N)o2)c1` gave 4-MU autofl 1.2e-08M*, AID923 -1%, HSD17B inhib inconclusive, CRE Fsk mod inconclusive, A350 fluor 1.7e-08M* and HADH2 inh -2%.
COC(=O)N1CCC[C@@]2(CCN(c3ccccn3)C2)C1 was read as 4-MU autofl inactive, AID923 11%, HSD17B inhib 32µM*, CRE Fsk mod 5%, A350 fluor inactive and HADH2 inh -19%.
Screening CCN(CC)S(=O)(=O)c1ccc(C(=O)C(C#N)c2ccccn2)cc1 (configuration not stated) returned 4-MU autofl 1.8e-08M*, AID923 1%, HSD17B inhib 7%, CRE Fsk mod 5%, A350 fluor 1.9e-08M* and HADH2 inh 9%.
For CCn1c(SCC(=O)Nc2ccc3c(c2)OCO3)nc2c1c(=O)n(C)c(=O)n2C the results were 4-MU autofl inactive, AID923 0%, HSD17B inhib 0%, CRE Fsk mod inconclusive, A350 fluor inactive and HADH2 inh 4%.
O=C(O)CCC(=O)N1CCN(c2ccccn2)CC1 was read as 4-MU autofl inactive, AID923 2%, HSD17B inhib 32µM*, CRE Fsk mod inconclusive, A350 fluor inactive and HADH2 inh inconclusive.
`Cc1noc(C)c1CSc1nc2ccccc2c(=O)n1-c1ccccc1` gave 4-MU autofl inactive, AID923 0%, HSD17B inhib -6%, CRE Fsk mod 10µM*, A350 fluor inactive and HADH2 inh 6%.
For Cc1ccccc1-n1nc(C)c2cc(C(=O)N3CCOCC3)sc21 the results were 4-MU autofl inactive, AID923 -1%, HSD17B inhib -3%, CRE Fsk mod -4%, A350 fluor inactive and HADH2 inh 10%.
`O=C1CC[C@H](N2C(=O)c3ccccc3C2=O)C(=O)N1` gave 4-MU autofl inactive, AID923 -5%, HSD17B inhib 9%, CRE Fsk mod -7%, A350 fluor inactive and HADH2 inh 3%.
Screening CCOC(=O)C1=C(C)NC(=O)NC1c1ccc2c(c1)OCCO2 (configuration not stated) returned 4-MU autofl inactive, AID923 -2%, HSD17B inhib 2%, CRE Fsk mod 2%, A350 fluor inactive and HADH2 inh -16%.
For CCc1ccc(OCC(=O)OC2CCS(=O)(=O)C2)cc1 (configuration not stated) the results were 4-MU autofl inactive, AID923 -1%, HSD17B inhib 2%, CRE Fsk mod -2%, A350 fluor inactive and HADH2 inh -17%.
Screening O=C(CSC1=Nc2ccccc2C2=NC(CC(=O)NCc3ccco3)C(=O)N12)NCC1CCCO1 (configuration not stated) returned 4-MU autofl 6.1e-08M*, AID923 2%, HSD17B inhib 32µM*, CRE Fsk mod inconclusive, A350 fluor 5.8e-08M* and HADH2 inh -20%.
`CC(C)C(=O)Nc1ccc([N+](=O)[O-])c(C(F)(F)F)c1` gave 4-MU autofl inactive, AID923 -4%, HSD17B inhib -7%, CRE Fsk mod 5%, A350 fluor inactive and HADH2 inh -7%.
COc1ccc(S(=O)(=O)NCC(=O)N(CC(=O)NCC2CCCO2)c2c(C)cccc2C)cc1 (configuration not stated) was read as 4-MU autofl inactive, AID923 0%, HSD17B inhib -4%, CRE Fsk mod -2%, A350 fluor inactive and HADH2 inh 0%.
Screening COc1cc(-c2nc(S(=O)(=O)c3ccc(Cl)cc3)c(N3CCOCC3)o2)cc(OC)c1OC returned 4-MU autofl inactive, AID923 -3%, HSD17B inhib inconclusive, CRE Fsk mod inconclusive, A350 fluor inactive and HADH2 inh -22%.
Screening c1ccc2[nH]c(CSc3nnc(-c4ccncc4)o3)nc2c1 returned 4-MU autofl inconclusive, AID923 0%, HSD17B inhib -15%, CRE Fsk mod 4µM*, A350 fluor inconclusive and HADH2 inh -1%.
Screening COc1cc(C(=O)NCCc2nc3ccccc3n2C)cc(OC)c1OC returned 4-MU autofl inconclusive, AID923 0%, HSD17B inhib 6%, CRE Fsk mod 6.3µM*, A350 fluor inconclusive and HADH2 inh 1%.
Screening COc1cccc2cc(NC(=O)C3CCCCC3)c(=O)oc12 returned 4-MU autofl inconclusive, AID923 1%, HSD17B inhib 13µM*, CRE Fsk mod inconclusive, A350 fluor inconclusive and HADH2 inh -22%.
